Compound activity (PubChem BioAssay)
Hits are enriched below; roughly 22% of the tested compounds scored in any of these assays.
Pf growth 48h = Primary qHTS for delayed death inhibitors of the malarial parasite plastid, 48 hour incubation; P. falciparum luciferase growth in erythrocytes, 48 h; Potency, µM (series often up to 28.7 µM), for inactives: at the highest dose activity change, negative = inhibition, hits mostly inhibitors; 310,000 compounds, 5.9% hits; further: potency means the concentration at half of the fitted maximal effect; on the % scale 0 is the no-effect control and ±100 the full control effect
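Compounds are pin-transferred into medium, infected erythrocytes (2% hematocrit, 0.1% parasitemia final) are added, and plates sit one parasite generation at 37 C in 5% CO2. Detection reagent is then added and luminescence measured.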
Pf growth 96h = Primary qHTS for delayed death inhibitors of the malarial parasite plastid, 96 hour incubation. P. falciparum luciferase reporter growth, 96 h. Potency, µM (highest dose often 28.7 µM), without a hit: top-dose activity change, negative = inhibition, hits mostly inhibitors. 320,000 compounds, 6.9% hits. AID 504834, 2011; further: potency means the concentration at half of the fitted maximal effect; on the % scale 0 is the no-effect control and ±100 the full control effect
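Parasite growth measured via integrated firefly luciferase reporter in P. falciparum. Infected erythrocytes at 2% hematocrit, 0.05% parasitemia final were treated 96 hours at 37 C under 5% CO2, and luminescence was read.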
LmPK inhibitor = qHTS Assay for Inhibitors of Leishmania Mexicana Pyruvate Kinase (LmPK); 290,000 compounds, 0.37% hits; Q27686; Potency, µM (titrated, usually from 57.5 µM), without a hit: top-dose activity change, negative = inhibition, most hits filed as inhibitors; purified LmPK, Kinase-Glo ATP luminescence, 1 h; AID 1721, 2009; further: potency means the concentration at half of the fitted maximal effect; on the % scale 0 is the no-effect control and ±100 the full control effect
Target sequence (Q27686 whole entry, looked up): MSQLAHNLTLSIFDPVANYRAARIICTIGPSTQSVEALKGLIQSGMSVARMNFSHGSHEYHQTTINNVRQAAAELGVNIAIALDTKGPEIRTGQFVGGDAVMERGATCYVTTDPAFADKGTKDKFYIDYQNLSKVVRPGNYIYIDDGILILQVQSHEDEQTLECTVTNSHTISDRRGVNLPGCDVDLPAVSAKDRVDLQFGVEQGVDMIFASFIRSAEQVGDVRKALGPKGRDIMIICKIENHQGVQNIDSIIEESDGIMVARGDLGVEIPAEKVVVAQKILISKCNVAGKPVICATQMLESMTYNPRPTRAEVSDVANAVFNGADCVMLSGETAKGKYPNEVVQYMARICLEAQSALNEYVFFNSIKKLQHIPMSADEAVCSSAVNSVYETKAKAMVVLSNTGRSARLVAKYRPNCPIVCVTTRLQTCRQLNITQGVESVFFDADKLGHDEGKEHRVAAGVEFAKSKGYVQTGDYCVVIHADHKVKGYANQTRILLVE
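In 50 mM imidazole pH 7.2 with 7 mM MgCl2, LmPK (0.1 nM) turned over PEP (0.5 mM) and ADP (0.1 mM) for 1 h at room temperature. Luciferase read-out of ATP.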
Shiga toxin inh = A qHTS for Small Molecule Inhibitors of Shiga Toxin. 290,000 compounds, 9.2% hits. Vero cells, Shiga toxin protein synthesis inhibition reporter. inhibition, % at 38.7 µM. AID 2315, 2010; in the data active means inhibition mostly above about 28%, no sharp cut-off; inactive means mostly below about 43%; further: 0% is about no effect
Cycloheximide cs = Cycloheximide Counterscreen for Small Molecule Inhibitors of Shiga Toxin. max response, %. cell reporter, cycloheximide protein synthesis inhibition counterscreen. AID 2314, 2010. 300,000 compounds, 12% hits; in the data active means max response mostly above about 13%, no sharp cut-off; inactive means mostly below about 14%; further: read at 38.3 µM for the half of the compounds with a filed dose; 0% is about no effect
Starred values were filed as active, the others as inactive; ? = inconclusive; · = not tested or not shown; + = active, no number; [ ] = dose if it differs, or a comment. Unless noted, the call rests on the fitted dose curve; in most records, active means well fitted inhibition curve with a large enough effect; inconclusive means small, poorly fitted or top-dose-only effect, or another doubt; inactive means no such curve, though single readings can be large or run the other way.

SMILES | Pf growth 48h | Pf growth 96h | LmPK inhibitor | Shiga toxin inh | Cycloheximide cs
COc1ccc(-c2nc(C#N)c(NC(C)C)o2)cc1 | 0% | 16% | -2% | 74* | 41*
O=C(Cn1nc([N+](=O)[O-])nc1Br)NC(c1ccccc1)c1ccccc1 | 0% | ? | 5% | -1 | 3
O=S(=O)(Nc1ncnc2c1oc1ccccc12)c1ccc(Cl)s1 | 51% | 35% | 1% | -6 | 16*
Cc1c(O)ccc(/C=N/Nc2ncccc2[N+](=O)[O-])c1O | 137% | ? | -5% | 141* | 32*
CN(C)/C=C/C(=O)c1ccc(Br)cc1 | 27% | 0% | -9% | 61* | 26*
CCOC(=O)c1ccc(CSc2ncn[nH]2)o1 | -7% | · | -6% | 2 | -2
COc1ccc(OC)c(/C=C/C(=O)N2CCN(S(=O)(=O)c3ccc(C)cc3C)CC2)c1 | 12µM* | 13µM* | · | · | ·
O=[N+]([O-])c1ccc2[nH]c(O)c(N=Nc3ccc(F)cc3)c2c1 | 19% | ? | 0% | -7 | 5
O=C(CSc1ccccc1F)NCCCN1CCCC1=O | 16% | 19% | · | · | ·
Cc1cc2[nH]c3c(c[n+](C)c4ccccc34)c2cc1C | 0.47µM* | ? | -2% | -10 | 6
CC(=O)Nc1ccc(/C(C)=N/Nc2nc(N3CCOCC3)nc(N3CCOCC3)n2)cc1 | 1% | 9% | -9%[11.5 µM] | 41 | -3
COc1ccc(C(C)=O)cc1COC(=O)c1ccc(OCc2c(C)noc2C)cc1 | ? | 8.3µM* | -4% | 22 | -1
NS(=O)(=O)c1cccc(NC(=O)c2ccno2)c1 | 38% | 31% | 4% | 3 | 1
Cc1cc(C)nc(NC(=NCCc2c[nH]c3ccccc23)NC(=O)Nc2ccc(Cl)c(Cl)c2)n1 | ? | 2.1µM* | 2% | 17 | -4
O=C(COc1ccc(F)cc1)c1c(O)cc(O)cc1O | -23% | ? | -5% | 119* | 48*
COc1ccc(C(CNC(=O)C(C)Oc2ccc(Br)cc2)N2CCCCC2)cc1 (configuration not stated) | 13µM* | ? | · | · | ·
CNc1oc(-c2ccc(Cl)cc2)nc1C#N | 123% | 1% | 2% | 178* | 37*
CN1CCN(c2cc3c(cc2F)c(=O)c(C(=O)O)cn3-c2ccc(F)cc2)CC1 | ? | 6.7µM* | · | · | ·
CCCCNC(=O)[C@H](Cc1c[nH]c2ccccc12)NC(=O)c1ccccc1Cl | ? | ? | 4% | 11 | -1
C=CC1=C2C=C(C3CC3)N(Cc3ccccc3)C=C2C(=O)C(C)(OC(=O)c2ccco2)C1=O (configuration not stated) | · | · | -6%[11.5 µM] | · | ·
COc1c(CC=C(C)C)cc(C2CC(=O)c3c(O)cc(O)cc3O2)cc1CC=C(C)C (configuration not stated) | ? | 168% | 0% | 19 | +
COc1cc(OC)c(NC(=O)C2CCN(S(=O)(=O)c3ccc4c(c3)CC(C)N4C(C)=O)CC2)cc1Cl (configuration not stated) | 0% | 0% | 1% | -4 | 17*
O=C(NC1CCCC1)C(c1cccs1)N(C(=O)c1csnn1)c1ccccc1F (configuration not stated) | -6% | ? | -7% | -9 | -4
Cc1nc(-c2ccccn2)sc1C(=O)Nc1ccc(F)cc1 | 0% | 0% | 5% | 5 | 19*
CCc1cccc(NC(=O)c2snc3c(=O)[nH]cnc23)c1 | 4% | -16% | 1% | 25 | 19
SMILES | Pf growth 48h | Pf growth 96h | LmPK inhibitor | Shiga toxin inh | Cycloheximide cs
N#Cc1ccccc1NS(=O)(=O)c1cc2c3c(c1)CCN3C(=O)CC2 | -20% | ? | · | · | ·
O=S(=O)(c1ccc(F)c(F)c1F)N1CCN(C(=S)Nc2ccccc2)CC1 | 2.3µM* | ? | 1% | -11 | -1
CS(=O)(=O)c1ccc(Sc2nc3ccccc3[nH]2)c([N+](=O)[O-])c1 | ? | ? | -2% | 25 | -2
Cc1cccc(NC(=O)COc2coc(CN3CCN(Cc4ccccc4)CC3)cc2=O)c1 | -2% | ? | · | · | ·
O=C(CN1CCCC1)Nc1ccc(F)c(Cl)c1 | 2% | ? | 0% | 18 | -2
CCOC(=O)[C@@H]1[C@H]2COc3ccc(Br)cc3[C@H]2N2C(=O)N(c3ccc(C)cc3)C(=O)[C@]12C | ? | 12µM* | -1% | -6 | -2
CC(C)c1ccccc1NC(=O)COC(=O)Cc1ccsc1 | -6% | -20% | 0% | -8 | -3
NC(=O)[C@H]1CC2(CC(c3cccc(NC(=O)CC(c4ccccc4)c4ccccc4)c3)=NO2)CN1C(=O)C(c1ccccc1)c1ccccc1 (some centres not stated) | 10µM* | 13µM* | 3% | -4 | -2
COc1ccccc1-c1c(C)nn2c(N3CCC(C)CC3)cc(C)nc12 | ? | ? | 3% | -6 | -1
O=C1NC(=Nc2ccccc2)S/C1=C/c1cccs1 | 167% | 31% | 6%[11.5 µM] | 69* | 41*
COCCCNC(=O)CC(NS(=O)(=O)c1ccc(Cl)cc1)c1ccc(OC)cc1 (configuration not stated) | 26% | · | 10% | -12 | 6
O=C(/C=C/c1ccc2c(c1)OCO2)Nc1nc2ccccc2s1 | 324% | -10% | 3% | 62* | 41*
NC(=O)c1nsc(C(=O)N(CC(=O)NC2CCCC2)Cc2ccc3c(c2)OCO3)c1N | -4% | -30% | -13% | -16 | -3
O=C(COC(=O)/C=C/c1ccccc1Cl)NCCNC(=O)COC(=O)/C=C/c1ccccc1Cl | 6% | -33% | 4% | -5 | 1
CC(=O)NC(Cc1ccc(C)cc1)C(=O)NC1CCN(S(=O)(=O)c2ccccc2)CC1 (configuration not stated) | 5% | 3% | -3% | 23 | -4
COc1ccccc1CNC(=O)COC(=O)COc1ccccc1Cc1ccccc1 | 34% | 27% | · | · | ·
O=C(Nc1ccccc1)C1=C[C@@H](C2CCCCC2)C[C@@H](OCc2ccc(CO)cc2)O1 | ? | ? | 7% | 84* | 40*
O=C(Nc1nnc(CSCc2ccc(F)cc2)s1)c1ccc([N+](=O)[O-])cc1 | 11% | -10% | -4% | 19 | 4
O=C(NCCN1C(=O)S/C(=C\c2ccccc2F)C1=O)C1CCCN1C(=O)c1cccs1 (configuration not stated) | -11% | ? | -2% | -2 | 10
O=C(O)c1ccccc1/C=N/NC(=O)C1CCCCC1 | 97% | 52% | 0% | -4 | -1
CC(=O)c1ccc(NC(=O)Cc2ccsc2)cc1 | 73% | 206% | 2% | 69* | 30*
Cc1cc(C)nc(-n2nc(C)c(Sc3ccc(F)cc3)c2N)n1 | ? | 5% | -18% | 100* | 39*
